This is a sample that favours compounds with a hit; in the whole collection about 6.9% have one here.
Mdm2 MdmX PPI = human Mdm2/MdmX binding inhibition; O15151+Q00987; SaOS-2 split-luciferase Mdm2/MdmX complementation, luminescence; inhibition, % at 8 µM; 330,000 tested, 3% active; AID 485346;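 active = inhibition of at least 50% at 8 µM in the primary screen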
Target sequence (O15151 whole entry, looked up): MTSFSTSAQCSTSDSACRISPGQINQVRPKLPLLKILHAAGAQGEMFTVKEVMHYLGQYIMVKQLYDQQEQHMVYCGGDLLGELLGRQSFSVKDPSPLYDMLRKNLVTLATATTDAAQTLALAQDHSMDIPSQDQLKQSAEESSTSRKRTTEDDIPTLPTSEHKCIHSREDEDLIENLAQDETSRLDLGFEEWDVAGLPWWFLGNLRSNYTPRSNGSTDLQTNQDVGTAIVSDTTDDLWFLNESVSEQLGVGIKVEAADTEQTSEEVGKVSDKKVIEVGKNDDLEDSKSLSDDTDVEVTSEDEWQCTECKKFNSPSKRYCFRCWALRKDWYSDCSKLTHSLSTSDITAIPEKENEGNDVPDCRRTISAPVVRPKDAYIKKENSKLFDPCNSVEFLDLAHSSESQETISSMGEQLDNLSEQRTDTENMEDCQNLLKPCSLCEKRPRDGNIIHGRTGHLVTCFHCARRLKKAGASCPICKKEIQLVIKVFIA
Target sequence (Q00987 whole entry, looked up): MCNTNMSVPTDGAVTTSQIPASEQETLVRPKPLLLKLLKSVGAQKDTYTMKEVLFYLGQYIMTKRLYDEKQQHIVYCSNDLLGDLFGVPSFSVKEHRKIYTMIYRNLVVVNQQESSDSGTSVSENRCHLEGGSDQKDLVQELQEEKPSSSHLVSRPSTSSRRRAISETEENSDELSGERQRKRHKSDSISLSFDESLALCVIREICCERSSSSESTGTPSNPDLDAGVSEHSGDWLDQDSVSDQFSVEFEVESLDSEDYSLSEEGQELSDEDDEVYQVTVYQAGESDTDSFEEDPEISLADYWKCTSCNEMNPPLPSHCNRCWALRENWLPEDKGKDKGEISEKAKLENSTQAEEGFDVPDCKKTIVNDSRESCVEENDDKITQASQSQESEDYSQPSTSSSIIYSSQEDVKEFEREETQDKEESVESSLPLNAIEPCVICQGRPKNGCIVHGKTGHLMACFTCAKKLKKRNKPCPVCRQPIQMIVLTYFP
SKKanGAS inh = blocks kanamycin growth of S. pyogenes SKKanGAS strain | BacTiter-Glo, 6 h | inhibition, % at 7.5 µM | 300,000 tested, 1.3% active | AID 1662;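 active = mean replicate score, as percent of positive control median, at least 50; inconclusive = mean below 50 but one replicate at or above 50; inactive = mean and every replicate below 50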;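 also: strain carries kanamycin resistance gene driven by streptokinase promoter and grows in 40 µg/ml kanamycin; loss of luminescence reflects streptokinase promoter inhibition or plain growth inhibition; 0% = median of DMSO wells and 100% = positive control at its reference dose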
CSC inhib = blocks cancer stem cells | cancer stem cell-like cells viability, luminescence | AID 2717 | 300,000 tested, 1.1% active | inhibition, % at 7.5 µM; in the data active = inhibition above about 75%; inconclusive = no clear call, values can overlap the other calls; tested in HMLE shEcad cells
Beta apoptosis = beta cell apoptosis inhibition | INS-1E cytokine-induced death, ATP luminescence, 48 h; percent of positive-control rescue, neutral wells zero | protection from apoptosis, % (concentration not given with the values) | 300,000 tested, 0.8% active | AID 435005;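 active = Every replicate reaches about 75%, or at least half do and their mean reaches it too, limit read from the data; inconclusive = At least half of replicates reach the limit but their mean does not; inactive = Under half of replicates reach the limit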;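 also: 0% = cytokine-treated negative control wells and 100% = positive control rescue; higher means more ATP so stronger rescue from cytokine killing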
MPTP inh = permeability transition pore inhibition | isolated mouse mitochondria, Ca2+ swelling absorbance, 30 min | 360,000 tested, 1.4% active | inhibition, % at 10 µM;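 active = inhibition of 50% or more, scaled per plate between neutral and stimulator controls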;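 also: 0% = DMSO wells given calcium and 100% = 1 mM EGTA wells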
NR3A LBD binder = NR3A (human) ligand-binding domain modulation. Tm shift relative to glycine control, % at 25 µM. 340,000 tested, 2.5% active. AID 1259313. NR3A LBD differential scanning fluorimetry, Tm shift; 0% = protein alone, 100% = glycine-bound protein;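 active = melting temperature shift of at least 10% of the positive control shift, at one fixed dose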
Mdm2 MdmX conf = confirmation of human Mdm2/MdmX interaction inhibitors; shares compounds with Mdm2 MdmX PPI; Mdm2-MdmX binding, luminescent assay; inhibition, % at 8 µM; 10,000 tested, 55% active; AID 489028; in the data active = inhibition above about 40%
FLuc counter = counter-screen for Mdm2/MdmX inhibitors: full-length luciferase | shares compounds with Mdm2 MdmX PPI | SaOS-2 full-length luciferase counterscreen, luminescence | inhibition, % at 8 µM | 6,200 tested, 77% active | AID 504607;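 active = mean inhibition at 8 µM reaching about 37%, which flags the compound as non-specific, limit read from the data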;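 also: p53-null SaOS-2 cells with luciferase driven by a doxycycline-inducible promoter; compound on cells about two nights before reading with doxycycline added after day one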
Starred values were filed as active, the others as inactive; ? = inconclusive; nt = not tested or not shown.

SMILES | Mdm2 MdmX PPI | SKKanGAS inh | CSC inhib | Beta apoptosis | MPTP inh | NR3A LBD binder | Mdm2 MdmX conf | FLuc counter
COc1cc(OC)cc(C(=O)Nc2nc3ccc(S(C)(=O)=O)cc3s2)c1 | -50.4 | 6.6 | 36.4 | 14.0 | 2.8 | -26.6 | nt | nt
CN(C)C(=O)N1CCN(C(=O)c2ccccc2Sc2ccccc2C#N)CC1 | 52.8* | 5.5 | 4.4 | 10.1 | 0.0 | 1.5 | -6.8 | nt
COc1ccc(NC(=O)c2c(NC(=O)CNCc3ccco3)sc3c2CCC3)cc1 | 7.2 | 7.8 | -2.5 | 14.9 | 1.2 | 1.4 | nt | nt
COC(=O)c1ccc(COc2ccccc2/C=N/NS(=O)(=O)c2ccccc2)cc1 | 52.0* | 8.5 | 50.8 | 1.6 | 0.4 | 1.3 | 51.8* | 114.7*
COc1ccccc1Oc1cn[nH]c1-c1ccc(O)cc1O | 26.2 | -4.2 | 9.1 | -2.2 | 0.6 | -5.3 | nt | nt
CCOc1ccc(C)cc1S(=O)(=O)n1cnc2ccccc21 | 51.6* | 10.9 | 59.3 | nt | 0.8 | -4.5 | 60.7* | 44.7*
CC(C(=O)O)N1C(=O)C2C3c4ccccc4C(c4ccccc43)[C@@H]2C1=O (stereo not given in full) | -15.3 | 6.8 | -11.1 | -9.2 | -0.4 | 2.4 | nt | nt
CC(C)[C@H](NC(=O)N1CCn2c1nc1ccccc12)C(=O)NCc1ccccc1Cl | 5.1 | 0.1 | -14.7 | -10.0 | 0.3 | 0.7 | nt | nt
Cn1cccc1-c1cc(C(=O)N/N=C/c2cc(Br)ccc2O)[nH]n1 | 74.3* | 89.6* | nt | 20.6 | 0.7 | 26.8* | 78.0* | 25.9
COC(=O)c1ccc(CSc2nnc(Nc3ccccc3OC)s2)o1 | 61.7* | -6.0 | 33.5 | -4.3 | nt | 1.9 | 57.4* | 83.8*
CC1(c2ccc(Cl)cc2)NC(=O)N(CC(=O)Nc2ccc(N3CCCCC3)cc2)C1=O (stereo not given) | 15.9 | -3.0 | -14.7 | 4.8 | 0.0 | -1.4 | nt | nt
N#Cc1c(N2CCCC(O)C2)nc(N)c2c(N)nc3c(c12)CC(=O)N3C12CC3CC(CC(C3)C1)C2 (stereo not given) | 89.7* | 40.9 | 72.4 | 12.6 | -2.8 | 0.0 | 69.0* | 43.5*
CC1CCCCN1C(=O)CSc1nnc2c(n1)[nH]c1ccccc12 (stereo not given) | 28.2 | 28.9 | -7.1 | 9.4 | 0.8 | 1.1 | nt | nt
O=C(c1cccs1)c1no[n+]([O-])c1C(=O)c1cccs1 | 94.9* | 0.8 | -8.1 | 46.8 | 0.1 | -0.1 | -0.7 | nt
COc1ccccc1CCN1CCCC(CN(C)C(=O)CCC(N)=O)C1 (stereo not given) | 5.7 | 2.0 | 6.5 | -0.1 | -0.3 | 0.9 | nt | nt
COc1ccc(C2CC(c3ccccc3)=NN2C(=O)CSc2nnnn2-c2cccc(C)c2)cc1 (stereo not given) | 28.3 | 8.4 | 1.0 | -10.0 | 1.4 | 0.9 | nt | nt
COc1ccc(-c2cn[nH]c2-c2ccc(OCc3ccccc3F)cc2O)cc1OC | 49.6 | 25.9 | 64.3 | 15.6 | 6.4 | 3.6 | nt | nt
Cc1cccc(NCc2cc(Cl)ccc2O)n1 | 14.8 | 1.8 | 6.1 | nt | 2.7 | 0.9 | nt | nt
Cc1ccc2nc(-c3ccc(NC(=O)COC(=O)c4cncc(Br)c4)cc3)sc2c1 | nt | -1.7 | nt | nt | 7.3 | 3.6 | nt | nt
C(=N\Nc1ncnc2ccccc12)/c1ccccc1 | -43.4 | -1.0 | -0.9 | 4.2 | -0.8 | -45.0 | nt | nt
Cc1cc(C)c(S(=O)(=O)c2cccc(C)c2C)c(=O)[nH]1 | -2.2 | -2.4 | 2.6 | -5.8 | -2.2 | -2.0 | nt | nt
O=C(CN1C(=O)/C(=C/c2ccccc2F)Oc2ccccc21)N1CCN(c2ccccn2)CC1 | 39.4 | 1.1 | -15.2 | -1.1 | 1.2 | -6.9 | nt | nt
CCN(CC)CCN(C(=O)c1ccc2c(c1)CCCC2)c1nc2cc(OC)c(OC)cc2s1 | 52.6* | -3.8 | -3.1 | 1.2 | 2.2 | 1.5 | 46.4* | 36.8*
COc1ccc(-c2cc(-c3ccccc3)c(C#N)c(S(C)=O)n2)cc1 (stereo not given) | 81.0* | -7.0 | 24.4 | -6.0 | 0.3 | 0.1 | 20.9 | nt
Cc1ccc(CCN2CC(C(=O)NCc3ccc4c(c3)OCO4)CC2=O)cc1 (stereo not given) | -15.9 | -3.6 | -2.4 | -3.7 | 1.7 | -0.4 | nt | nt
SMILES | Mdm2 MdmX PPI | SKKanGAS inh | CSC inhib | Beta apoptosis | MPTP inh | NR3A LBD binder | Mdm2 MdmX conf | FLuc counter
CC1CC(C)CN(S(=O)(=O)N2CCCC(C(=O)NC(C)c3ccccc3)C2)C1 (stereo not given) | 10.1 | -0.6 | -3.0 | 3.8 | -0.1 | 0.2 | nt | nt
O=C(N[C@@H]1C/C=C\C[C@H](CC(=O)N(CCO)Cc2ccccc2)C(=O)N[C@@H](Cc2ccccc2)COC1=O)OCC1c2ccccc2-c2ccccc21 | 92.7* | nt | 40.3 | 0.9 | -1.1 | -4.6 | 43.1* | 58.6*
COc1cc(C2C(C#N)=C(N)Oc3cc(O)ccc32)cc(OC)c1OC (stereo not given) | 64.7* | -8.2 | 60.6 | -7.9 | -0.4 | -1.1 | 66.8* | 66.7*
CC1CCN(C(=O)C(C)OC(=O)CSc2ccc([N+](=O)[O-])cc2)CC1 (stereo not given) | -16.5 | nt | -15.1 | 6.3 | -0.5 | 0.2 | nt | nt
CCOC(=O)c1ccc(NC(=O)c2c(N)n(C)c(=O)n(C)c2=O)cc1 | 84.6* | 10.7 | -23.9 | 3.5 | -1.0 | 1.4 | 8.9 | nt
N=c1c2c(-c3ccccc3)c(-c3ccccc3)n(Cc3ccco3)c2ncn1Cc1ccco1 | 97.6* | 1.5 | 61.3 | 68.2 | 6.9 | -4.6 | 46.3* | 31.4
O=C(Oc1cccc2cccnc12)c1ccco1 | -16.8 | 34.8 | 9.4 | -0.5 | -2.0 | 2.2 | nt | nt
Oc1ccc(Nc2nc3ccccc3nc2Nc2ccc(O)cc2)cc1 | 100.4* | 11.7 | 77.9* | nt | 3.6 | 16.7* | -2.4 | nt
Cc1ccc2nc(Nc3nc(CSc4nc5ccccc5s4)cc(=O)[nH]3)nc(C)c2c1 | 24.4 | 18.2 | 1.6 | -5.1 | 1.5 | -1.5 | nt | nt
CCc1c(C)nc2ncnn2c1NCCc1ccccc1 | 16.4 | ? | -2.6 | 27.4 | 19.7 | 0.9 | nt | nt
C[C@H]1C=CC(=O)O[C@H]1c1ccccc1 | 50.1* | 1.3 | -11.3 | -66.3 | -0.2 | 1.1 | 8.3 | nt
COC(=O)c1ccccc1NC(=O)c1nc(S(=O)(=O)Cc2ccccc2)ncc1Cl | 98.3* | 58.4* | 99.8* | 98.7* | -2.5 | -1.6 | 90.8* | 67.0*
Cc1cc(C)c2c(N)c(C(=O)Nc3ncc(C)s3)sc2n1 | 78.8* | nt | nt | 14.0 | -0.3 | -7.7 | 81.1* | 54.8*

Compound activity from PubChem BioAssay.
